Laboratory results: PubChem BioAssay AID651956 (Broad Institute, 2012)
Potency and affinity values are given separately. Records with an inconclusive call do not appear. Active and inactive are the calls of the source.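 How the source made its calls: active means in every test run, a fitted half-maximal concentration for signal decrease at or below twice the highest tested concentration; inconclusive means runs disagree, flat 30 to 70% decrease, or poor fit; inactive means the rest.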

Test: miR-122 activators in hepatoma reporter cells, dose response, cell-based, Huh7 psiCHECK-miR122, Renilla luciferase, cherry-picked (AID 651956);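 further: Renilla luciferase from a miR-122 sensor reporter so lower signal means miR-122 activation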
Conditions: 48 h; series mostly up to 35 µM

outcome, inactive:
CCCCNc1cc(C)nc(NCc2ccccc2)n1
COC(=O)C[C@H]1CC[C@H]2[C@H](COc3ccc(NC(=O)c4cscn4)cc3C(=O)N2C)O1
CCCCNC(=O)Nc1nnc(-c2ccc(OCC)cc2)o1
Cn1c(-c2ccc(N)cc2)nc2ccccc21
COc1ccc(CNC(=O)NCCc2c[nH]c3ccccc23)cc1
COc1ccc(-c2nc(NC(=O)CSc3nnc(C)s3)ns2)cc1
Cc1noc(C)c1NC(=O)Nc1ccc2c(c1)C(=O)N(C)[C@@H]1CC[C@H](CC(=O)N[C@H]3CCN(Cc4ccccc4)C3)O[C@H]1CO2
C[C@@H]1CN([C@H](C)CO)S(=O)(=O)c2ccc(C3=CCCCC3)cc2O[C@@H]1CN(C)C(=O)Nc1ccc2c(c1)OCO2
CNC(=O)C[C@@H]1CC[C@@H]2[C@H](COc3ccc(NC(=O)c4cccc(OC)c4)cc3C(=O)N2C)O1
CCCC(=O)Nc1ccc2c(c1)C(=O)N(C)[C@H]1CC[C@@H](CC(=O)NCCN3CCCCC3)O[C@H]1CO2
CCNC(=O)Nc1ccc2c(c1)C(=O)N(C)[C@H]1CC[C@H](CC(=O)Nc3cccc(F)c3)O[C@@H]1CO2
CN1C(=O)c2cc(NC(=O)c3cccc(F)c3)ccc2OC[C@@H]2O[C@@H](CC(=O)Nc3ccccc3)CC[C@@H]21
CC1CCN(CCc2nc3cc(NC(=O)Nc4ccccc4)ccc3n2C)CC1
CO[C@@H]1CN(C)C(=O)c2ccc(NS(C)(=O)=O)cc2OC[C@H](C)N(C(=O)CN(C)C)C[C@@H]1C
